In PubChem BioAssay (NCATS):
Records with an inconclusive call do not appear. Active and inactive are the calls of the source. Calls come from the whole dose curve; as a rule, active = well fitted inhibition curve with a large enough effect; inconclusive = small, poorly fitted or top-dose-only effect; inactive = flat fitted curve, though single readings scatter.

How the values were obtained:
Test in all cases: qHTS profiling for inhibitors of Plasmodium falciparum proliferation (AID 504749); note: nearly all actives have a fitted effect of over 60% in size
Details in all cases: P. falciparum in erythrocytes, SYBR Green DNA, 72 h; series mostly up to 28.7 µM
DIV30 = test system: DIV30
Summary of the method: (§1)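 Readout was DNA-dye fluorescence from lysed cultures, ex 485/em 535 nm. Parasitized red cells had grown 72 h with compound; data scaled between 0.29 uM artemisinin and DMSO wells and corrected using vehicle-only plates.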

Dd2 = test system: Dd2
Summary of the method: as §1

ECU = test system: ECU
Summary of the method: as §1

FAB9 = test system: FAB9
Summary of the method: as §1

GB4 = test system: GB4
Summary of the method: as §1

HB3 = test system: HB3
Summary of the method: as §1

ICS = test system: ICS
Summary of the method: as §1

JCK = test system: JCK
Summary of the method: as §1

N140 = test system: N140
Summary of the method: as §1

P93_24 = test system: P93_24
Summary of the method: as §1

P94_40 = test system: P94_40
Summary of the method: as §1

PAD = test system: PAD
Summary of the method: as §1

PC15 = test system: PC15
Summary of the method: as §1

PC26 = test system: PC26
Summary of the method: as §1

PC49 = test system: PC49
Summary of the method: as §1

SC27B = test system: SC27B
Summary of the method: as §1

TAB109 = test system: TAB109
Summary of the method: as §1

TAB113 = test system: TAB113
Summary of the method: as §1

TAB165 = test system: TAB165
Summary of the method: as §1

W2 = test system: W2
Summary of the method: as §1

Measured: Potency

CCOc1ccc(NC(=S)Nc2ccc(OCC)cc2)cc1
inactive: all assays above

O=C(NNCNNC(=O)c1ccncc1)c1ccncc1
inactive: all assays above

O=P(O)(O)OC[C@H](O)CO
inactive: all assays above

C[Si](C)(C)O[Si](C)(C)C
inactive: all assays above

O=C(O)/C=C/c1ccccc1
inactive: all assays above

O=C(O)CCCC/C=C(\c1ccccc1)c1cccnc1
inactive: all assays above

CCN(CC)CCOc1ccc2nc(N(C)C)sc2c1
inactive: all assays above

N[C@H](CC(=O)O)C(=O)O
inactive: all assays above

O=C(O)CCC(=O)c1ccc(-c2ccccc2)cc1
inactive: all assays above

CCCCCCCCCCCCCCCCCC(=O)OCC(C)O (stereo not given)
inactive: all assays above
